Measured values: ChEMBL document CHEMBL4513141, “CO-ADD screening of NIH (USA) - Clinical Collection” (2021)
Results with a measured potency or affinity are listed apart.

These compounds were tested on Staphylococcus aureus. Conditions: Concentration 20 uM; ASSAY_TEST Inhibition of Bacterial Growth; detection method Absorption (OD600); MEDIA CAMHB; plate type 384well; NBS; CORNING #3640; time 18 hr.

Row | Compound | Inhibition [%]
1 | CC1=C(/C=C/C(C)=C/C=C/C(C)=C\C(=O)O)C(C)(C)CCC1 [ISOTRETINOIN] | 5.02
2 | CC(C)NCC(O)COc1ccc(COCCOC(C)C)cc1.CC(C)NCC(O)COc1ccc(COCCOC(C)C)cc1.O=C(O)/C=C/C(=O)O (configuration not stated) [BISOPROLOL FUMARATE] | 7.74
3 | CN1CCN(CCCN2c3ccccc3Sc3ccc(C(F)(F)F)cc32)CC1.Cl.Cl [TRIFLUOPERAZINE HYDROCHLORIDE] | 19.71
4 | CCCc1nc(C(C)(C)O)c(C(=O)OCc2oc(=O)oc2C)n1Cc1ccc(-c2ccccc2-c2nnn[nH]2)cc1 [OLMESARTAN MEDOXOMIL] | 10.76
5 | O=c1[nH]c(=O)n(C2CCCO2)cc1F (configuration not stated) [TEGAFUR] | 17.75
6 | CS(=O)(=O)c1ccc(C2=C(c3ccccc3)C(=O)OC2)cc1 [ROFECOXIB] | 8.94
7 | Cc1sc(N)c(C(=O)c2cccc(C(F)(F)F)c2)c1C | 5.2
8 | CCC(=O)[N-]S(=O)(=O)c1ccc(-c2c(-c3ccccc3)noc2C)cc1.[Na+] [PARECOXIB SODIUM] | 0.13
9 | OCCN(CCO)c1nc(N2CCCCC2)c2nc(N(CCO)CCO)nc(N3CCCCC3)c2n1 [DIPYRIDAMOLE] | -23.93
10 | CN1C(C(=O)Nc2ccccn2)=C(O)c2ccccc2S1(=O)=O.O | 15.17
11 | Sc1ncnc2nc[nH]c12 [MERCAPTOPURINE ANHYDROUS] | 22.75
12 | COc1cc([C@@H]2c3cc4c(cc3[C@@H](O[C@@H]3O[C@@H]5CO[C@@H](C)O[C@H]5[C@H](O)[C@H]3O)[C@H]3COC(=O)[C@H]23)OCO4)cc(OC)c1O [ETOPOSIDE] | 14.84
